PubChem BioAssay (NCI)
Compounds without any hit were thinned out: in the full panel of roughly 83,000, 20% have a hit.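 Plates (96-well) were seeded with cells, treated with compound at one concentration, and incubated for 48 hours before percent growth was determined.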 Values without a mark were called inactive. Activity calls are given as the source filed them. How the source made its calls: active means growth percent below 10; inactive means the rest.

Experiments:
Assay in all cases: NCI-60 one-dose screen, 48 h (100 = growth as untreated, 0 = no growth, -100 = all killed)
Conditions in all cases: 10 µM unless noted
EKVX NSCLC = tested on: EKVX NSCLC
SN12C renal = tested on: SN12C renal
UO-31 renal = tested on: UO-31 renal
TK-10 renal = tested on: TK-10 renal
ACHN renal = tested on: ACHN renal
CAKI-1 renal = tested on: CAKI-1 renal
A498 renal = tested on: A498 renal
CCRF-CEM leukemia = tested on: CCRF-CEM leukemia
MOLT-4 leukemia = tested on: MOLT-4 leukemia
SR leukemia = tested on: SR leukemia
RPMI-8226 leukemia = tested on: RPMI-8226 leukemia
OVCAR-8 ovarian = tested on: OVCAR-8 ovarian
OVCAR-5 ovarian = tested on: OVCAR-5 ovarian
OVCAR-4 ovarian = tested on: OVCAR-4 ovarian
SK-OV-3 ovarian = tested on: SK-OV-3 ovarian
IGROV1 ovarian = tested on: IGROV1 ovarian
OVCAR-3 ovarian = tested on: OVCAR-3 ovarian
HS 578T breast = tested on: HS 578T breast
NCI/ADR-RES ovarian = tested on: NCI/ADR-RES ovarian
T-47D breast = tested on: T-47D breast

Structure (SMILES) | growth (EKVX NSCLC) | growth (SN12C renal) | growth (UO-31 renal) | growth (TK-10 renal) | growth (ACHN renal) | growth (CAKI-1 renal) | growth (A498 renal) | growth (CCRF-CEM leukemia) | growth (MOLT-4 leukemia) | growth (SR leukemia) | growth (RPMI-8226 leukemia) | growth (OVCAR-8 ovarian) | growth (OVCAR-5 ovarian) | growth (OVCAR-4 ovarian) | growth (SK-OV-3 ovarian) | growth (IGROV1 ovarian) | growth (OVCAR-3 ovarian) | growth (HS 578T breast) | growth (NCI/ADR-RES ovarian) | growth (T-47D breast)
CC1=CSC2=NCCN12 | 103% | 99.5% | 77.6% | 97.7% | 110% | 93.5% | 118% | 93.6% | 102% | 93.1% | 106% | 112% | 107% | 103% | 110% | 108% | 113% | 110% | 100% | 109%
CN(C)c1ccc(/C=C(\C#N)c2nc3ccccc3c(=O)[nH]2)cc1 | 92% | 90.8% | 35.7% | 101% | 96.1% | 98% | 90.7% | 107% | 118% | 154% | 140% | 97.1% | 86.8% | 29.9% | 114% | -10.8% (active) | 114% | 71.4% | 76.9% | 92.1%
CCOc1cc(-c2ccc[nH]2)[nH]c1/C=C1\N=C(C)C(C(=O)OC)=C1C | -50.3% (active) | -75.8% (active) | -79.9% (active) | -85.8% (active) | -76.8% (active) | -49.2% (active) | -74% (active) | -37.8% (active) | -53.8% (active) | -45.5% (active) | -40.5% (active) | -45.8% (active) | -67.6% (active) | -38.6% (active) | -63.7% (active) | -45% (active) | -89.2% (active) | -23.3% (active) | -58.7% (active) | -63.8% (active)
COc1ccc(/C=N\Nc2ccc([N+](=O)[O-])cn2)cc1OC | 63.6% | 26.2% | -11.9% (active) | -63.4% (active) | -3.48% (active) | 43.1% | -26.2% (active) | 124% | 101% | 52.9% | 40% | 14.6% | 22.2% | -56.6% (active) | 36.8% | 23.2% | 47% | 47.8% | 65% | -7.26% (active)
CCCCSc1cc(C)nc(N)n1 | 97.2% | 92.1% | 45.5% | 93.8% | 96.9% | 97.6% | 92.8% | 91.7% | 102% | 98% | 73.4% | 107% | 94% | 98.1% | 97.8% | 100% | 103% | 92.3% | 95% | 96.4%
COc1ccc2nc(NC(=O)c3cc(-c4ccc(F)cc4)n4nc(-c5ccccc5)cc4n3)sc2c1 | 79.5% | 88.6% | 73.6% | 134% | 67.5% | 77.5% | 83.4% | 64.1% | 96.1% | 77.5% | 83.5% | 53.5% | 85.6% | 59.1% | 67.6% | 101% | 67.9% | 79.9% | 70.9% | 89.5%
COc1ccc2[nH]cc(/C=C3/C(=O)Nc4ccc(Cl)cc43)c2c1 | 46.2% | 76.6% | 65.7% | 22.2% | 18.2% | 26.6% | 67.7% | 44.3% | 39.9% | 2.51% (active) | 54% | 52% | 78.1% | 51.5% | 22.5% | 54.4% | 18.1% | 31.9% | 49.6% | 61.9%
COc1ccc2[nH]c(-c3ccccc3)cc2c1 | 94.5% | 97.1% | 75.1% | 156% | 101% | 99.1% | 89% | 88.5% | 53.7% | -14.8% (active) | 48.5% | 103% | 109% | 81.3% | 110% | 100% | 101% | 105% | 113% | 72%
